Activity calls are given as the source filed them.
What was measured:
[1] = E. coli DRC41 culture turbidity changes, primary screen, E. coli filamentation inducer project, strain DRC41, OD650, 48 h (AID 1152);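 also: E. coli MC1000 strain DRC41 lacking acrAB efflux pump and sulA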; conditions: E. coli DRC41 (acrAB sulA), higher = more signal, called active from +8 up or from −8 down
[2] = small-molecule binders of probe aLefty1, primary screen, biochemical, small-molecule microarray, 635/667 nm fluorescence (AID 1153); conditions: higher = more signal;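 also: score merges spot fluorescence with signal-to-noise ratio from the scanned slide images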
[3] = PSAC antagonists in infected red cells, primary screen, cell-based, P. falciparum Indochina, OD700, 1 h (AID 1154); conditions: P. falciparum Indochina infected RBC osmotic lysis, higher = more signal, called active from +8 up or from −8 down
[4] = PSAC antagonists in infected red cells, primary screen, cell-based, P. falciparum Indochina, OD700, 2 h (AID 1155);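 also: lysis reports solute entry through the parasite surface anion channel PSAC; channel blockers reduce lysis of infected cells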; conditions: P. falciparum Indochina infected erythrocytes, osmotic lysis OD700; higher = more signal, called active from +8 up or from −8 down
[5] = osmotic lysis modulators in infected erythrocytes, primary screen, PSAC antagonist project, cell-based, P. falciparum Indochina, OD700, 3 h (AID 1156); conditions: higher = more signal, called active from +8 up or from −8 down
[6] = PSAC antagonists in infected red cells, primary screen, cell-based, P. falciparum Indochina, OD700, 18 h (AID 1157); conditions: P. falciparum Indochina infected erythrocytes, osmotic lysis OD700, 18 h; higher = more signal, called active from +8 up or from −8 down
[7] = modulators of S6 phosphorylation in cells, primary screen, cell-based, A549, cytoblot, luminescence, serum-stimulated (AID 1158); conditions: A549 phospho-S6 cytoblot, 5 h, higher = more signal;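 also: serum-stimulated A549 lung adenocarcinoma cells; signal is phosphorylated S6 detected by cytoblot immunostaining with HRP secondary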
[8] = target: NADPH oxidase 2 (Homo sapiens) (UniProt P04839); test: NOX2-dependent H2O2 signal modulators, primary screen, NOX inhibitor project, cell-based, HEK293-NOX2, PMA-stimulated, Amplex Red fluorescence (AID 1159); conditions: 45 min, higher = more signal, called active from +8 up or from −8 down; also: test concentration not given here
[9] = target: NADPH oxidase 4 (Homo sapiens) (UniProt Q9NPH5); test: NOX4-dependent H2O2 signal modulators, primary screen, NOX inhibitor project, cell-based, HEK293-NOX4, tetracycline-induced, Amplex Red fluorescence (AID 1160); conditions: 45 min, higher = more signal, called active from +8 up or from −8 down
[10] = target: NADPH oxidase 5 (Homo sapiens) (UniProt Q96PH1); test: NOX5-dependent H2O2 signal modulators, primary screen, NOX inhibitor project, cell-based, HEK293-NOX5, Amplex Red fluorescence (AID 1161); conditions: HEK293-NOX5, ionomycin, 45 min, higher = more signal
[11] = A549 cell viability effects, profiling panel, calcein-AM fluorescence, 48 h, basal (AID 1162); conditions: higher = more signal; also: test concentration not given here
[12] = adipocyte viability effects, profiling panel, cell-based, 3T3-L1 adipocytes, calcein-AM fluorescence, 48 h, basal (AID 1163); conditions: 3T3-L1 adipocytes viability, higher = more signal; also: test concentration not given here
[13] = HepG2 cell viability effects, profiling panel, calcein-AM fluorescence, 48 h, basal (AID 1164); conditions: higher = more signal; also: test concentration not given here
[14] = MM1S cell viability effects, profiling panel, calcein-AM fluorescence, 48 h, basal (AID 1165); conditions: higher = more signal;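 also: viability of MM1S multiple myeloma cells under basal unstimulated conditions; test concentration not given here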
[15] = basal RPMI8226 viability, no added stimulus, profiling panel, cell-based, calcein-AM fluorescence, 48 h, PK04 Diversity Set (AID 1166); conditions: RPMI8226 myeloma viability, higher = more signal;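 also: cells grown under basal conditions without added stimulus; test concentration not given here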
[16] = basal HepG2 mitochondrial membrane potential changes, profiling panel, cell-based, JC-1 fluorescence, 24 h, 100 nL compound (AID 1167); conditions: higher = more signal; also: test concentration not given here
[17] = basal 3T3-L1 adipocyte mitochondrial potential changes, profiling panel, cell-based, JC-1 fluorescence, 3T3-L1 adipocytes, 24 h, 100 nL compound (AID 1168); conditions: JC-1 mitochondrial fluorescence, higher = more signal, called active from +8 up or from −8 down; also: test concentration not given here
[18] = basal RPMI8226 mitochondrial membrane potential changes, profiling panel, cell-based, JC-1 fluorescence, 24 h, 100 nL compound (AID 1169); conditions: RPMI8226 myeloma, JC-1 mitochondrial potential fluorescence, higher = more signal; also: test concentration not given here
[19] = basal MM1S mitochondrial membrane potential changes, profiling panel, cell-based, JC-1 fluorescence, 24 h, 100 nL compound (AID 1170); conditions: higher = more signal; also: test concentration not given here
[20] = A549 lung cancer cell viability effects, profiling panel, resazurin fluorescence, 24 h, PK04 Diversity Set (AID 1171); conditions: higher = more signal, called active from +8 up or from −8 down; also: test concentration not given here

NADPH oxidase 4 (Homo sapiens), sequence (Q9NPH5 whole entry, looked up): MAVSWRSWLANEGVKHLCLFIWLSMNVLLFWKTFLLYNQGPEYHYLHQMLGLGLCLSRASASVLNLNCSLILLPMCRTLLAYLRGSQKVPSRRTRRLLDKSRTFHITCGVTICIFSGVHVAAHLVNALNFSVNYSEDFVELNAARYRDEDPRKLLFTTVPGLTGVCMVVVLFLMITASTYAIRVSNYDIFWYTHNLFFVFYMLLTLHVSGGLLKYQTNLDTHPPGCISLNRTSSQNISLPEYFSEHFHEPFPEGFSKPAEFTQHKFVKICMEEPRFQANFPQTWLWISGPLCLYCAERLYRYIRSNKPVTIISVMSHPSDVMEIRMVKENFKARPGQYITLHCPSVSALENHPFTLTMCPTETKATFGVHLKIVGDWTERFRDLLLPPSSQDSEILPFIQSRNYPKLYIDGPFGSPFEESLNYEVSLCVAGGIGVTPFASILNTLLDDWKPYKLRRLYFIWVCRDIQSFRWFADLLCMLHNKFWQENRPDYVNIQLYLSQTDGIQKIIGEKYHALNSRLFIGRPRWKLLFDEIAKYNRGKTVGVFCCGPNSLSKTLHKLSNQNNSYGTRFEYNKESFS
NADPH oxidase 5 (Homo sapiens), sequence (Q96PH1 whole entry, looked up): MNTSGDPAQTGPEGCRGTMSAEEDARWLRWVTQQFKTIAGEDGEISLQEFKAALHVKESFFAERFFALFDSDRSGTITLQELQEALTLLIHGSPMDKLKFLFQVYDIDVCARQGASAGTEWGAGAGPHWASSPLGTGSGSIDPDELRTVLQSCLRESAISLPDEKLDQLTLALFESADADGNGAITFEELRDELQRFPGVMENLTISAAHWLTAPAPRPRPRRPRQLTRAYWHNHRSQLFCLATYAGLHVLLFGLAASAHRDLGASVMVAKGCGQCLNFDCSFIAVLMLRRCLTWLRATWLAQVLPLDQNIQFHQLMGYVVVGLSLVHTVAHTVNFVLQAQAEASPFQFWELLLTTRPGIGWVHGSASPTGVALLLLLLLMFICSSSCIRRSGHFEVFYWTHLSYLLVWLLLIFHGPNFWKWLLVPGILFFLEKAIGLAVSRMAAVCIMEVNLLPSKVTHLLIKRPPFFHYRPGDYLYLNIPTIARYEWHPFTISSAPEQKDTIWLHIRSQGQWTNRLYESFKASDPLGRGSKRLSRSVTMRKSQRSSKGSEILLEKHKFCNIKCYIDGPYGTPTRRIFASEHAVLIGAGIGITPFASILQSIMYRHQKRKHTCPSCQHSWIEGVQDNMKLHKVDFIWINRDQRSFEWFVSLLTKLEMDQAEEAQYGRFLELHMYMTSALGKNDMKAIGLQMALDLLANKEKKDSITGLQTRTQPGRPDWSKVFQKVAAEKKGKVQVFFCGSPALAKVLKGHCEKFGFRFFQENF
NADPH oxidase 2 (Homo sapiens), sequence (P04839 whole entry, looked up): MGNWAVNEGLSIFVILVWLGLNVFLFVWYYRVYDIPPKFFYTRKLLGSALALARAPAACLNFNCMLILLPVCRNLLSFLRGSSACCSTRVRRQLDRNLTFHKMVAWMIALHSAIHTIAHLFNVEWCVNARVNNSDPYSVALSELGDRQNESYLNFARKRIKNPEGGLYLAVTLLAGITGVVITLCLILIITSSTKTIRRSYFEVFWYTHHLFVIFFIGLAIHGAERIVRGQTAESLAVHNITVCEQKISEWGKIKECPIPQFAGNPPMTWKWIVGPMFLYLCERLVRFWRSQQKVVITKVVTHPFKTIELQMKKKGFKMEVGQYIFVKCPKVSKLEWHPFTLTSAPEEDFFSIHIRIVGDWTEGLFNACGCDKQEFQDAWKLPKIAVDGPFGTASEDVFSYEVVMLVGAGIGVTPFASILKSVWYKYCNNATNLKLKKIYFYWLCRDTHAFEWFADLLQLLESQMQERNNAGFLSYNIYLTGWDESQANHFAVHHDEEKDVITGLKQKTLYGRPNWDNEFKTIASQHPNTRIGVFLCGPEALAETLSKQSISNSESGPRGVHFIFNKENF

## COCCCNC(=O)C1N=C(c2ccc(OCCCO)cc2)N(c2ccccc2)O1 (stereo not given)
[1]
  z-score: 0.768 (inactive)
[2]
  composite z-score: -0.265
[3]
  z-score: 18.4 (active)
[4]
  z-score: 2.14 (inactive)
[5]
  z-score: 0.669 (inactive)
[6]
  z-score: 0.325 (inactive)
[7]
  z-score: 0.147
[8]
  z-score: -3.86 (inactive)
[9]
  z-score: -0.749 (inactive)
[10]
  z-score: -0.819
[11]
  z-score: -0.201
[12]
  z-score: 0.829
[13]
  z-score: -0.393
[14]
  z-score: 0.399
[15]
  z-score: 0.336
[16]
  z-score: -0.205
[17]
  z-score: -0.183 (inactive)
[18]
  z-score: -0.492
[19]
  z-score: -0.213
[20]
  z-score: 0.938 (inactive)

## COc1ccc([Si](C)(C)[C@H]2[C@H](CCO)O[C@@]3(C(=O)N(C)c4c(Br)cc(C)cc43)[C@@H]2C)cc1
[1]
  z-score: -1.28 (inactive)
[2]
  composite z-score: 0.0486
[3]
  z-score: 7.79 (inactive)
[4]
  z-score: 1.8 (inactive)
[5]
  z-score: -2.17 (inactive)
[6]
  z-score: 0.987 (inactive)
[7]
  z-score: 0.0508
[8]
  z-score: -1.41 (inactive)
[9]
  z-score: -1.15 (inactive)
[10]
  z-score: -0.777
[11]
  z-score: -4.21
[12]
  z-score: -1.8
[13]
  z-score: -4.77
[14]
  z-score: -2.69
[15]
  z-score: -4.31
[16]
  z-score: -2.21
[17]
  z-score: 0.343 (inactive)
[18]
  z-score: -1.05
[19]
  z-score: -2.29
[20]
  z-score: -6.97 (inactive)

## CCOC1=C2C(CN(S(=O)(=O)c3ccc(C)cc3)C2c2ccc(C)cc2)C2C(=O)N(c3ccccc3)C(=O)C2C1 (stereo not given)
[1]
  z-score: -0.0859 (inactive)
[2]
  composite z-score: 0.0839
[3]
  z-score: 1.87 (inactive)
[4]
  z-score: 1.24 (inactive)
[5]
  z-score: 0.398 (inactive)
[6]
  z-score: 0.855 (inactive)
[7]
  z-score: -0.258
[8]
  z-score: 1.12 (inactive)
[9]
  z-score: 0.103 (inactive)
[10]
  z-score: -0.229
[11]
  z-score: -0.592
[12]
  z-score: -0.843
[13]
  z-score: 0.58
[14]
  z-score: 0.729
[15]
  z-score: 0.285
[16]
  z-score: 0.247
[17]
  z-score: 1.2 (inactive)
[18]
  z-score: 1.1
[19]
  z-score: -1.37
[20]
  z-score: -0.376 (inactive)

## COCCOC(=O)N1C(=O)[C@@]2(c3cc(C#Cc4ccc(OC)cc4)ccc31)[C@H](C(=O)N1CCCCCCC1)[C@H]1C(=O)O[C@H](c3ccccc3)[C@H](c3ccccc3)N1[C@@H]2c1ccc(OCCO)cc1
[1]
  z-score: 2.43 (inactive)
[2]
  composite z-score: 2.36
[3]
  z-score: 7.28 (inactive)
[4]
  z-score: 1.09 (inactive)
[5]
  z-score: 0.478 (inactive)
[6]
  z-score: 0.442 (inactive)
[7]
  z-score: 1.93
[8]
  z-score: 0.453 (inactive)
[9]
  z-score: 0.266 (inactive)
[10]
  z-score: -0.169
[11]
  z-score: 1.36
[12]
  z-score: 1.96
[13]
  z-score: 0.638
[14]
  z-score: -1.36
[15]
  z-score: 0.809
[16]
  z-score: 0.162
[17]
  z-score: -6.15 (inactive)
[18]
  z-score: -0.19
[19]
  z-score: -0.987
[20]
  z-score: 1.62 (inactive)

## C=CCNC(=O)[C@H]1[C@@H]2C(=O)O[C@@H](c3ccccc3)[C@@H](c3ccccc3)N2[C@@H](c2ccccc2OCCO)[C@]12C(=O)Nc1ccc(C#CC3=CCCCC3)cc12
[1]
  z-score: 0.748 (inactive)
[2]
  composite z-score: 0.0919
[3]
  z-score: 3.01 (inactive)
[4]
  z-score: 2.25 (inactive)
[5]
  z-score: 0.407 (inactive)
[6]
  z-score: 1.71 (inactive)
[7]
  z-score: 0.142
[8]
  z-score: 1.38 (inactive)
[9]
  z-score: 0.676 (inactive)
[10]
  z-score: 1.75
[11]
  z-score: -1.64
[12]
  z-score: 1.04
[13]
  z-score: -4.21
[14]
  z-score: -3.35
[15]
  z-score: -4.07
[16]
  z-score: -1.84
[17]
  z-score: 2.75 (inactive)
[18]
  z-score: -0.853
[19]
  z-score: -1.84
[20]
  z-score: -1.27 (inactive)

## O=C(NCc1ccccc1)[C@@]1(CCS(=O)(=O)c2ccccc2)N=C(c2ccc(OCCCO)cc2)O[C@H]1c1ccccc1
[1]
  z-score: 1.06 (inactive)
[2]
  composite z-score: 0.351
[3]
  z-score: 26.4 (active)
[4]
  z-score: 10.4 (active)
[5]
  z-score: 0.559 (inactive)
[6]
  z-score: 1.99 (inactive)
[7]
  z-score: 0.0734
[8]
  z-score: -0.321 (inactive)
[9]
  z-score: 1.35 (inactive)
[10]
  z-score: 1.33
[11]
  z-score: 0.364
[12]
  z-score: -0.153
[13]
  z-score: -0.203
[14]
  z-score: -0.335
[15]
  z-score: -0.672
[16]
  z-score: 1.17
[17]
  z-score: 0.802 (inactive)
[18]
  z-score: -0.935
[19]
  z-score: -1.58
[20]
  z-score: -0.541 (inactive)

## C=CCOC(=O)[C@@H]1[C@H]2C(=O)O[C@H](c3ccccc3)[C@H](c3ccccc3)N2[C@H](c2ccc(OCCOC(=O)[C@@H]3C[C@@H]4C(=O)N[C@@H](CCCC[N+](C)(C)C)C(=O)N4[C@@H]3c3cccc(OCCO)c3)cc2)[C@@]12C(=O)Nc1ccc(I)cc12
[1]
  z-score: -0.537 (inactive)
[2]
  composite z-score: 0.121
[3]
  z-score: 2.82 (inactive)
[4]
  z-score: 2.58 (inactive)
[5]
  z-score: 2.24 (inactive)
[6]
  z-score: 1.01 (inactive)
[7]
  z-score: -1.5
[8]
  z-score: 2.31 (inactive)
[9]
  z-score: 0.862 (inactive)
[10]
  z-score: 1.3
[11]
  z-score: -0.477
[12]
  z-score: 0.788
[13]
  z-score: -0.776
[14]
  z-score: -2.78
[15]
  z-score: -2.03
[16]
  z-score: -0.605
[17]
  z-score: 0.902 (inactive)
[18]
  z-score: -0.637
[19]
  z-score: -1.22
[20]
  z-score: 0.504 (inactive)

## CCCCCCC#C[Si](O[C@H](c1ccccc1)c1cn([C@H](CO)Cc2ccccc2)nn1)(C(C)C)C(C)C
[1]
  z-score: 2.03 (inactive)
[2]
  composite z-score: -0.217
[3]
  z-score: 0.704 (inactive)
[4]
  z-score: 0.268 (inactive)
[5]
  z-score: -0.55 (inactive)
[6]
  z-score: 0.602 (inactive)
[7]
  z-score: 0.447
[8]
  z-score: -1.25 (inactive)
[9]
  z-score: -0.227 (inactive)
[10]
  z-score: -2.2
[11]
  z-score: 1.77
[12]
  z-score: -0.121
[13]
  z-score: -0.407
[14]
  z-score: -0.178
[15]
  z-score: -0.542
[16]
  z-score: 0.338
[17]
  z-score: -0.94 (inactive)
[18]
  z-score: -0.229
[19]
  z-score: -1.75
[20]
  z-score: 0.419 (inactive)

## C=CC[C@@]1(C(=O)N(C)C)N=C(c2ccc(OCCCO)cc2)O[C@@H]1c1ccccc1N=[N+]=[N-]
[1]
  z-score: 0.722 (inactive)
[2]
  composite z-score: 0.57
[3]
  z-score: 33 (active)
[4]
  z-score: 28.9 (active)
[5]
  z-score: 3.29 (inactive)
[6]
  z-score: 8.39 (active)
[7]
  z-score: -0.195
[8]
  z-score: -1.12 (inactive)
[9]
  z-score: 0.475 (inactive)
[10]
  z-score: 0.446
[11]
  z-score: 0.459
[12]
  z-score: -0.423
[13]
  z-score: 0.571
[14]
  z-score: -0.761
[15]
  z-score: -1.51
[16]
  z-score: -0.328
[17]
  z-score: 1.04 (inactive)
[18]
  z-score: -0.874
[19]
  z-score: -1.31
[20]
  z-score: -1.48 (inactive)

— PubChem BioAssay
